Records with an inconclusive call do not appear. Active and inactive are the calls of the source. Unless noted, calls follow the shape of the dose curve; as a rule, active = well fitted curve in the direction sought with a large enough effect in the repeat runs; inconclusive = weak or mixed curves; inactive = no such curve, though single readings can be large; an effect the other way counts as inactive or inconclusive.
Assays:
[1] = target: Thyrotropin receptor (Homo sapiens) (UniProt P16473); assay: qHTS assay to identify small molecule antagonists of the thyroid stimulating hormone receptor (TSHR) signaling pathway (AID 1259385; calls by dose curve; also: nearly all actives have a fitted effect of over 20% in size)
Chain of Thyrotropin receptor (Homo sapiens) (P16473 whole entry, looked up): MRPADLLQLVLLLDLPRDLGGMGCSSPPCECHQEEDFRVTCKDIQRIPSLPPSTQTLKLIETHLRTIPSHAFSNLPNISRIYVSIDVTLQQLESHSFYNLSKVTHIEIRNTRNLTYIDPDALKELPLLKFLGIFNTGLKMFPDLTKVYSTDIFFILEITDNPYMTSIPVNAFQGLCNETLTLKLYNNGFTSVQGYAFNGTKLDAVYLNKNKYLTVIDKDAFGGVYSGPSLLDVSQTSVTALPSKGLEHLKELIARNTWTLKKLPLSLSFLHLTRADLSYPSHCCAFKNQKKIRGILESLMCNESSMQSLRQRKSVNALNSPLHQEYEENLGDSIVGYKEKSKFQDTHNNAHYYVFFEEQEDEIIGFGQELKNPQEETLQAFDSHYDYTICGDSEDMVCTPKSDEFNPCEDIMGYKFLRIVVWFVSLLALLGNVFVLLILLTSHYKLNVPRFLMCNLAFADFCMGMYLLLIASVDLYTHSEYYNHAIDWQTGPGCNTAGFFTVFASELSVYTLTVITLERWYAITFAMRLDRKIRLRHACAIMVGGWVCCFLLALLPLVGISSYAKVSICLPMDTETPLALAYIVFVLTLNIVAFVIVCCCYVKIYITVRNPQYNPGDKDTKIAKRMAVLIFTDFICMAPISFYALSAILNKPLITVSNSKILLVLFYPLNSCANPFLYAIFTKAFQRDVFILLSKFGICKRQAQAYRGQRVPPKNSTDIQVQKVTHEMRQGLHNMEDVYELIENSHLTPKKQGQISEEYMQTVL
Method in brief: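 TSHR-HEK293 cells (800/well) plated 18 h, then compounds with Ro20-1724 and TSH at 1.5 ng/mL final, 30 min at room temperature. cAMP quantified by HTRF (cAMP-d2/anti-cAMP-cryptate, 1 h); 15 concentrations in triplicate.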

[2] = qHTS assay to identify small molecule agonists of the estrogen receptor alpha (ER-alpha) signaling pathway in the presence of an antagonist - cell viability counter screen (AID 1259386);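 also: series mostly up to about 92 µM; cells exposed to compounds for 22 h at 37 °C before the viability read; nearly all actives have a fitted effect of over 30% in size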
Method in brief: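 Read-out: CellTiter-Fluor fluorescence after 1hr reagent incubation, measured in the same wells as the luciferase readout. VM7Luc4E2 cells were exposed to 15 compound concentrations with 10.0nM ICI-182,780 for 22hr at 37C.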

[3] = target: Progesterone receptor (Homo sapiens) (UniProt P06401); assay: qHTS assay to identify small molecule agonists of the progesterone receptor (PR) signaling pathway (AID 1346784; calls by dose curve; also: nearly all actives have a fitted effect of over 30% in size)
Chain of Progesterone receptor (Homo sapiens) (P06401 whole entry, looked up): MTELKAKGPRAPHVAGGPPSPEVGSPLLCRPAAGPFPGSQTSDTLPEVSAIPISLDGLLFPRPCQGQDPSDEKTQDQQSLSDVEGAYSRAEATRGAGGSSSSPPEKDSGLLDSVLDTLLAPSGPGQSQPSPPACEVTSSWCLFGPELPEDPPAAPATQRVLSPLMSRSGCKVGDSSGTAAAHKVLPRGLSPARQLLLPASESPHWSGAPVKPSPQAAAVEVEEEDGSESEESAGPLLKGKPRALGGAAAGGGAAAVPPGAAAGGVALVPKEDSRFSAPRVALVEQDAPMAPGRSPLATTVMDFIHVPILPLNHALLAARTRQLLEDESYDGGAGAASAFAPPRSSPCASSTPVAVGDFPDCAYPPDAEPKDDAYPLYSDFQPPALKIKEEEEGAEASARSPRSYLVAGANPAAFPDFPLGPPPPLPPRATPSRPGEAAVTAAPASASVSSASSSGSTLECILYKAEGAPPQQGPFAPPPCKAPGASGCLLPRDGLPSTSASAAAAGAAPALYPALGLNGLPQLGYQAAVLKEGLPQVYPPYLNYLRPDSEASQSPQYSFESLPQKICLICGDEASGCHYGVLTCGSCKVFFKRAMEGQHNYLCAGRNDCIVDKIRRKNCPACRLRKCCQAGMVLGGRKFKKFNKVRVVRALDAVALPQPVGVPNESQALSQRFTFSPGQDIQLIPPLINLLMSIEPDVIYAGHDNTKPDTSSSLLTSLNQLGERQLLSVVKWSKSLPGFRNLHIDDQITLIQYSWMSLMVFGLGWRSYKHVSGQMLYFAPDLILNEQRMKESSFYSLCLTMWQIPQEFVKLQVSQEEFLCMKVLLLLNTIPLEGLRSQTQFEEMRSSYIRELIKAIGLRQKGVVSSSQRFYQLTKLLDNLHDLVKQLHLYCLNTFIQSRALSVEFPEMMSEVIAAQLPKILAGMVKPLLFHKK
Method in brief: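 HEK 293T PR-UAS-bla reporter cells, 2% charcoal-stripped FBS; 6 hr settle at 37C/5% CO2, compound (DMSO) 16 hr, LiveBLAzer B/G FRET substrate 2 hr RT, fluorescence intensity read.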

[4] = target: Progesterone receptor (Homo sapiens) (UniProt P06401); assay: qHTS assay to identify small molecule antagonists of the progesterone receptor (PR) signaling pathway (AID 1346795; active = well fitted inhibition curve with a large enough effect in the signal ratio in the repeat runs, not every such curve was filed as active; the % refers to the signal ratio)
Method in brief: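 Beta-lactamase reporter, HEK293T PR-UAS-bla line; 2% charcoal-stripped FBS; 6 hr pre-incubation, 37C/5% CO2. Compound + R5020 1 nM final, 16 hr. LiveBLAzer B/G FRET substrate, 2 hr RT; fluorescence intensity read.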

[5] = qHTS assay to identify small molecule antagonists of the progesterone receptor (PR) signaling pathway - cell viability counter screen (AID 1346798); also: series mostly up to about 92 µM; nearly all actives have a fitted effect of over 50% in size
Method in brief: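 Luminescence readout (CellTiter-Glo, 30 min, RT) of viability in PR-UAS-bla HEK293T cells exposed to compound and R5020 agonist for 16 hr at 37C, 5% CO2; run in the same wells as the beta-lactamase reporter read.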

[6] = qHTS assay to identify small molecule agonists of the progesterone receptor (PR) signaling pathway - cell viability counter screen (AID 1346799; calls by dose curve; also: nearly all actives have a fitted effect of over 45% in size)
Method in brief: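 HEK293T PR-UAS-bla, 3,000 cells/well, 2% charcoal-stripped FBS; 6 h settle, compound 16 h at 37C/5% CO2; LiveBLAzer 2 h RT, then CellTiter-Glo 30 min RT, luminescence read.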

[7] = qHTS assay to identify small molecule antagonists of the TGF-beta/Smad signaling pathway - cell viability counter screen (AID 1346824); also: nearly all actives have a fitted effect of over 50% in size
Method in brief: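 SBE-bla HEK 293T cells, incubated overnight, then compound plus 0.25 ng/mL TGF-beta1 (stock added) for 5 hr at 37 C. Viability was read in the same wells by CellTiter-Glo luminescence after 30 min at room temperature.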

[8] = qHTS assay to identify small molecule agonists of the TGF-beta/Smad signaling pathway - cell viability counter screen (AID 1346829); also: top concentration of the series differs between compounds; nearly all actives have a fitted effect of over 45% in size
Method in brief: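 Here the cytotoxicity of library compounds is measured in SBE-bla HEK 293T cells treated for 5 hr, using CellTiter-Glo added to wells already read for the beta-lactamase reporter.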

[9] = qHTS assay to identify small molecule agonists of the TGF-beta/Smad signaling pathway (AID 1346859; active = well fitted activation curve with a large enough effect in the signal ratio in the repeat runs, not every such curve was filed as active; the % refers to the signal ratio; also: series mostly up to about 77 µM)
Method in brief: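 Read-out: fluorescence at 460 and 530 nm (405 nm excitation) after a 2 hr room-temperature incubation with beta-lactamase FRET substrate. SBE-bla HEK 293T cells had been treated with test compounds for 5 hr at 37 C.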

[10] = target: Thyrotropin-releasing hormone receptor (Homo sapiens) (UniProt P34981); assay: qHTS assay to identify small molecule antagonists of the thyrotropin-releasing hormone receptor (TRHR) signaling pathway (AID 1346877; active = well fitted inhibition curve with a large enough effect in the repeat runs, not every such curve was filed as active; also: series mostly up to about 51 µM)
Chain of Thyrotropin-releasing hormone receptor (Homo sapiens) (P34981 whole entry, looked up): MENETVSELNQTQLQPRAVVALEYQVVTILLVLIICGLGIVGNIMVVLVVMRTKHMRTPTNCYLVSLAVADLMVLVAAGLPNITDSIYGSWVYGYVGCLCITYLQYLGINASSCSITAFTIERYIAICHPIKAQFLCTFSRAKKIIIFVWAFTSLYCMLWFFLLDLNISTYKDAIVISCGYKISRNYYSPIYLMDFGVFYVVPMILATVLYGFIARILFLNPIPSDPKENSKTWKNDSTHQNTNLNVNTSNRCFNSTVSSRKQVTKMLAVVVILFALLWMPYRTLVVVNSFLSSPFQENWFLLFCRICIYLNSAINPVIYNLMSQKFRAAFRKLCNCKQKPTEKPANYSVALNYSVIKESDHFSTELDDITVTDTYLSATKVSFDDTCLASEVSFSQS
Method in brief: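 HEK293/TRHR cells, 18 h, 37 °C; Ca2+ dye 2 h; cpd 5 min RT; TRH 1 nM final; fluorescence read 3 min, 1 s intervals; 15 concs, triplicate.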
% is scaled to controls: 0 for no effect and ±100 for the full control effect.

CCOc1ccccc1O
inactive: Potency [1] | Potency [2] | Potency [3] | Potency [4] | Potency [5] | Potency [6] | outcome [7] | outcome [8] | outcome [9] | outcome [10]

CC(C)(C)NCC(O)COc1ccc(NC(=O)NC2CCCCC2)cc1 (stereo not given)
inactive: Potency [1] | Potency [2] | Potency [3] | Potency [4] | Potency [5] | Potency [6] | outcome [7] | outcome [8] | outcome [9] | outcome [10]

O=c1c2ccccc2oc2ccccc12
inactive: Potency [1] | Potency [2] | Potency [3] | Potency [4] | Potency [5] | Potency [6] | outcome [7] | outcome [8] | outcome [9] | outcome [10]

CCCCCCCCCCCCSC#N
inactive: Potency [1] | Potency [2] | Potency [3] | Potency [4] | Potency [5] | Potency [6] | outcome [7] | outcome [8] | outcome [9]

COC(=O)Cc1cccc2ccccc12
inactive: Potency [1] | Potency [2] | Potency [3] | Potency [4] | Potency [5] | Potency [6] | outcome [7] | outcome [8] | outcome [9]

CCCCOc1ccc(N)cc1
inactive: Potency [1] | Potency [2] | Potency [3] | Potency [4] | Potency [5] | Potency [6] | outcome [7] | outcome [8] | outcome [9] | outcome [10]

O=[N+]([O-])c1ccccc1CCO
inactive: Potency [1] | Potency [2] | Potency [3] | Potency [4] | Potency [5] | Potency [6] | outcome [7] | outcome [8] | outcome [9] | outcome [10]

OCCCO
inactive: Potency [1] | Potency [2] | Potency [3] | Potency [4] | Potency [5] | Potency [6] | outcome [7] | outcome [8] | outcome [9] | outcome [10]

C/C(=C(\CCO)SS/C(CCO)=C(\C)N(C=O)Cc1cnc(C)nc1N)N(C=O)Cc1cnc(C)nc1N
inactive: Potency [1] | Potency [2] | Potency [3] | Potency [4] | Potency [5] | Potency [6] | outcome [7] | outcome [8] | outcome [9] | outcome [10]

O=C(O)c1cc(C(=O)O)cc([N+](=O)[O-])c1
inactive: Potency [1] | Potency [2] | Potency [3] | Potency [4] | Potency [5] | Potency [6] | outcome [7] | outcome [8] | outcome [9] | outcome [10]

CC(C)(C)N
inactive: Potency [1] | Potency [2] | Potency [3] | Potency [4] | Potency [5] | Potency [6] | outcome [7] | outcome [8]

CS(C)=O
inactive: Potency [1] | Potency [2] | Potency [3] | Potency [4] | Potency [5] | Potency [6] | outcome [7] | outcome [8] | outcome [9]

CCCOC(C)=O
inactive: Potency [1] | Potency [2] | Potency [3] | Potency [4] | Potency [5] | Potency [6] | outcome [7] | outcome [8] | outcome [9] | outcome [10]

NC(=O)c1cc[n+](CC2=C(C(=O)[O-])N3C(=O)[C@@H](NC(=O)Cc4cccs4)[C@H]3SC2)cc1
inactive: Potency [1] | Potency [2] | Potency [3] | Potency [4] | Potency [5] | Potency [6] | outcome [7] | outcome [8] | outcome [9]

Nc1ccc(F)cc1F
inactive: Potency [1] | Potency [2] | Potency [3] | Potency [4] | Potency [5] | Potency [6] | outcome [7] | outcome [8]

CCc1c(C)[nH]c2c1C(=O)C(CN1CCOCC1)CC2 (stereo not given)
inactive: Potency [1] | Potency [2] | Potency [3] | Potency [4] | Potency [5] | Potency [6] | outcome [7] | outcome [8] | outcome [9] | outcome [10]

CC(C(=O)O)c1ccc2c(c1)Cc1cccnc1O2 (stereo not given)
inactive: Potency [1] | Potency [2] | Potency [3] | Potency [4] | Potency [5] | Potency [6] | outcome [8] | outcome [10]

C=CC(C)CCC=C(C)C (stereo not given)
inactive: Potency [1] | Potency [2] | Potency [3] | Potency [4] | Potency [5] | Potency [6] | outcome [8] | outcome [10]

O=C(O)COCC(=O)O
inactive: Potency [1] | Potency [2] | Potency [3] | Potency [4] | Potency [5] | outcome [7] | outcome [8] | outcome [9] | outcome [10]

O=C(O)CNc1ccccc1
inactive: Potency [1] | Potency [2] | Potency [3] | Potency [4] | Potency [5] | outcome [7] | outcome [8] | outcome [9] | outcome [10]

Cc1ccc2ccccc2c1[N+](=O)[O-]
inactive: Potency [1] | Potency [2] | Potency [3] | Potency [4] | Potency [5] | Potency [6] | outcome [8] | outcome [9] | outcome [10]

CC(O)C(C)O (stereo not given)
inactive: Potency [1] | Potency [2] | Potency [3] | Potency [4] | Potency [5] | Potency [6] | outcome [7] | outcome [8] | outcome [10]

CC(C)(C(=O)O)c1ccc(C(O)CCCN2CCC(C(O)(c3ccccc3)c3ccccc3)CC2)cc1 (stereo not given)
inactive: Potency [1] | Potency [2] | Potency [3] | Potency [4] | Potency [5] | outcome [7] | outcome [8] | outcome [9] | outcome [10]

N#C[C@@H]1CC(F)(F)CN1C(=O)CNC1CC2CCC(C1)N2c1ncccn1 (stereo not given in full)
inactive: Potency [1] | Potency [2] | Potency [3] | Potency [4] | Potency [5] | outcome [7] | outcome [8] | outcome [9]

O=C(O)c1ccc2c(c1)nc(C(=O)NC1CCN(C3CC3)CC1)n2Cc1cc(-c2ccc(Cl)s2)on1
inactive: activity change, negative = inhibition [1] 2.44% [at 19 µM] | activity change, negative = cytotoxicity [2] 7.53% [at 19 µM] | activation [3] 1.53% [at 19 µM] | activity change, negative = inhibition [4] -15.4% [at 18.9 µM] | activity change, negative = cytotoxicity [5] -14.4% [at 18.9 µM] | activity change, negative = cytotoxicity [6] -20.4% [at 19 µM] | viability change, negative = cytotoxic [7] 0.205% [at 15.8 µM] | activity change, negative = cytotoxicity [8] 20.2% [at 15.8 µM] | activity, negative = inhibition [10] 0.0336% [at 10.5 µM]
